Experiment in all cases: PBM; 200 nM protein, PBS
Holding throughout (details): dsDNA, one strand shown

Assay [1] addresses T1, NKX2-4 (Homo sapiens, UniProt Q9H2Z4 175-261, P217L).
T1 sequence: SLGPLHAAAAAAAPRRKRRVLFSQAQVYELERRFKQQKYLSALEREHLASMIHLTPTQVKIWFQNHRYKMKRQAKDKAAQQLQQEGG

In assay [2] the target is T2, NKX2-4 (Homo sapiens, UniProt Q9H2Z4 175-261, T231S).
T2 sequence: T1 sequence with L43P, T57S

For assay [3], the target named is T3, NKX2-4 (Homo sapiens, UniProt Q9H2Z4 175-261).
T3 sequence: T1 sequence with L43P

Assay [4] deals with T4, NKX2-4 (Homo sapiens, UniProt Q9H2Z4 175-261, R246Q).
T4 sequence: T1 sequence with L43P, R72Q

Assay [5] concerns the target ALX4 (Homo sapiens, UniProt Q9H161 200-286).
Assay [6] has as its target ALX4 (Homo sapiens, UniProt Q9H161 200-286, Q225E).
The target of assay [7] is HOXA2 (Homo sapiens, UniProt O43364 129-215, R185T).
The target of assay [8] is HOXA2 (Homo sapiens, UniProt O43364 129-215, R185K).
The target of assay [9] is VAX1 (Homo sapiens, UniProt Q5SQQ9 86-172).
For assay [10], the target named is VAX1 (Homo sapiens, UniProt Q5SQQ9 86-172, T142I).
Assay [11] addresses HOXA2 (Homo sapiens, UniProt O43364 129-215, Y150S).
The target in assay [12] is HOXA2 (Homo sapiens, UniProt O43364 129-215).
In assay [13] the target is VAX1 (Homo sapiens, UniProt Q5SQQ9 86-172, K157R).
Assay [14] addresses T5, NKX2-6 (Homo sapiens, UniProt A6NCS4 118-204, R150C).
T5 sequence: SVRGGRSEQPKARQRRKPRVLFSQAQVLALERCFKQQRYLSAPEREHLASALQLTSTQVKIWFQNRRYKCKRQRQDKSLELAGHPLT

Assay [15] deals with T6, NKX2-6 (Homo sapiens, UniProt A6NCS4 118-204).
T6 sequence: T5 sequence with C33R

In assay [16] the target is T7, NKX2-6 (Homo sapiens, UniProt A6NCS4 118-204, F151L).
T7 sequence: T5 sequence with C33R, F34L

The next assay deals with PITX2 (Homo sapiens, UniProt Q99697 72-157).
The target of assay [17] is HOXC10 (Homo sapiens, UniProt Q9NYD6 254-340).
Assay [18] deals with HOXC10 (Homo sapiens, UniProt Q9NYD6 254-340, K271E).

Numbering of substitutions follows the chain as printed.

This is an account of results in article PMC11006913.

Chain of ALX4 (Homo sapiens, UniProt Q9H161 200-286) (Q9H161 200-286): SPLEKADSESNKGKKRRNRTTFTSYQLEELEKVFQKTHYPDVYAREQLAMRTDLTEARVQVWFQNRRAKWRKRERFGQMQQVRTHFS
Chain of ALX4 (Homo sapiens, UniProt Q9H161 200-286, Q225E) (Q9H161 200-286 Q225E): as the sequence (Q9H161 200-286) above, with Q26E counted along it
Chain of VAX1 (Homo sapiens, UniProt Q5SQQ9 86-172, K157R) (Q5SQQ9 86-172 K157R): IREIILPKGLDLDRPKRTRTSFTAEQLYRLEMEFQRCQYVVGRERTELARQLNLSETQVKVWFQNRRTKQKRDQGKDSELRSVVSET
Chain of HOXA2 (Homo sapiens, UniProt O43364 129-215) (O43364 129-215): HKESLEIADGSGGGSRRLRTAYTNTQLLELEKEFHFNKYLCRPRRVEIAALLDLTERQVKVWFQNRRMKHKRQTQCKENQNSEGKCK
Chain of HOXA2 (Homo sapiens, UniProt O43364 129-215, R185K) (O43364 129-215 R185K): as the sequence (O43364 129-215) above, with R57K counted along it
Chain of HOXC10 (Homo sapiens, UniProt Q9NYD6 254-340, K271E) (Q9NYD6 254-340 K271E): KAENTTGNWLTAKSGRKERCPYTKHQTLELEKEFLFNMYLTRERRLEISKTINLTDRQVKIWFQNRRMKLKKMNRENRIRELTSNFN
Chain of VAX1 (Homo sapiens, UniProt Q5SQQ9 86-172) (Q5SQQ9 86-172): as the sequence (Q5SQQ9 86-172 K157R) above, with R72K counted along it
Chain of HOXC10 (Homo sapiens, UniProt Q9NYD6 254-340) (Q9NYD6 254-340): as the sequence (Q9NYD6 254-340 K271E) above, with E18K counted along it
Chain of VAX1 (Homo sapiens, UniProt Q5SQQ9 86-172, T142I) (Q5SQQ9 86-172 T142I): as the sequence (Q5SQQ9 86-172 K157R) above, with T57I, R72K counted along it
Chain of HOXA2 (Homo sapiens, UniProt O43364 129-215, R185T) (O43364 129-215 R185T): as the sequence (O43364 129-215) above, with R57T counted along it
Chain of HOXA2 (Homo sapiens, UniProt O43364 129-215, Y150S) (O43364 129-215 Y150S): as the sequence (O43364 129-215) above, with Y22S counted along it

Turning to CTACTCAA, the binding signal with NKX2-4 [1] was 12.1 upbm affinity estimate (log intensity, higher = more binding, comparable within an allelic series); with NKX2-4 [2], 12.5 upbm affinity estimate (log intensity, higher = more binding, comparable within an allelic series); with NKX2-4 [3], 12 upbm affinity estimate (log intensity, higher = more binding, comparable within an allelic series); with NKX2-4 [4], 12.4 upbm affinity estimate (log intensity, higher = more binding, comparable within an allelic series).

On to AGATGCCG, for which the binding signal in the assay with NKX2-4 [1] was 9.76 upbm affinity estimate (log intensity, higher = more binding, comparable within an allelic series); with NKX2-4 [2], 9.8 upbm affinity estimate (log intensity, higher = more binding, comparable within an allelic series); with ALX4 [5], 8.1 upbm affinity estimate (log intensity, higher = more binding, comparable within an allelic series); with NKX2-4 [3], 9.82 upbm affinity estimate (log intensity, higher = more binding, comparable within an allelic series); with ALX4 [6], 8.32 upbm affinity estimate (log intensity, higher = more binding, comparable within an allelic series); with NKX2-4 [4] it was 9.91 upbm affinity estimate (log intensity, higher = more binding, comparable within an allelic series).

As for GCCACGCC, the binding signal in the assay with NKX2-4 [1] is 9.91 upbm affinity estimate (log intensity, higher = more binding, comparable within an allelic series); with NKX2-4 [2] it was 9.93 upbm affinity estimate (log intensity, higher = more binding, comparable within an allelic series); in the assay with NKX2-4 [3], 9.88 upbm affinity estimate (log intensity, higher = more binding, comparable within an allelic series); in the assay with HOXA2 [7], 7.26 upbm affinity estimate (log intensity, higher = more binding, comparable within an allelic series); with HOXA2 [8], 10.2 upbm affinity estimate (log intensity, higher = more binding, comparable within an allelic series); with NKX2-4 [4], 9.85 upbm affinity estimate (log intensity, higher = more binding, comparable within an allelic series). Moreover, the binding signal is 7.13 upbm affinity estimate (log intensity, higher = more binding, comparable within an allelic series) in the assay with VAX1 [9]; 7.33 upbm affinity estimate (log intensity, higher = more binding, comparable within an allelic series) with VAX1 [10]; 10.4 upbm affinity estimate (log intensity, higher = more binding, comparable within an allelic series) with HOXA2 [11]; 7.17 upbm affinity estimate (log intensity, higher = more binding, comparable within an allelic series) with HOXA2 [12]; 7.18 upbm affinity estimate (log intensity, higher = more binding, comparable within an allelic series) with VAX1 [13].

In the case of CGTCCCGA, the binding signal was 9.52 upbm affinity estimate (log intensity, higher = more binding, comparable within an allelic series) with NKX2-4 [1]; 9.51 upbm affinity estimate (log intensity, higher = more binding, comparable within an allelic series) in the assay with NKX2-4 [2]; 8.27 upbm affinity estimate (log intensity, higher = more binding, comparable within an allelic series) in the assay with ALX4 [5]; 9.43 upbm affinity estimate (log intensity, higher = more binding, comparable within an allelic series) with NKX2-4 [3]; 8.37 upbm affinity estimate (log intensity, higher = more binding, comparable within an allelic series) with ALX4 [6]; 9.52 upbm affinity estimate (log intensity, higher = more binding, comparable within an allelic series) with NKX2-4 [4].

On to GATGAGGA, for which the binding signal in the assay with NKX2-4 [1] was 11.4 upbm affinity estimate (log intensity, higher = more binding, comparable within an allelic series); with NKX2-4 [2], 11.6 upbm affinity estimate (log intensity, higher = more binding, comparable within an allelic series); in the assay with NKX2-4 [3] it was 11.3 upbm affinity estimate (log intensity, higher = more binding, comparable within an allelic series).

Take CACGCCGC: the binding signal is 9.39 upbm affinity estimate (log intensity, higher = more binding, comparable within an allelic series) with NKX2-4 [1]; 9.34 upbm affinity estimate (log intensity, higher = more binding, comparable within an allelic series) with NKX2-4 [2]; 9.42 upbm affinity estimate (log intensity, higher = more binding, comparable within an allelic series) with NKX2-4 [3]; 9.39 upbm affinity estimate (log intensity, higher = more binding, comparable within an allelic series) with NKX2-6 [14]; 9.52 upbm affinity estimate (log intensity, higher = more binding, comparable within an allelic series) with NKX2-6 [15]; 9.48 upbm affinity estimate (log intensity, higher = more binding, comparable within an allelic series) with NKX2-4 [4]. Besides, the binding signal with NKX2-6 [16] is 9.29 upbm affinity estimate (log intensity, higher = more binding, comparable within an allelic series).

On to AGCGGCCA, for which the binding signal is 9.69 upbm affinity estimate (log intensity, higher = more binding, comparable within an allelic series) with NKX2-4 [1]; 9.47 upbm affinity estimate (log intensity, higher = more binding, comparable within an allelic series) with NKX2-4 [2]; 9.64 upbm affinity estimate (log intensity, higher = more binding, comparable within an allelic series) with NKX2-4 [3]; 8.04 upbm affinity estimate (log intensity, higher = more binding, comparable within an allelic series) with PITX2; 9.57 upbm affinity estimate (log intensity, higher = more binding, comparable within an allelic series) with NKX2-4 [4].

With AGCCTCAG, the binding signal is 9.76 upbm affinity estimate (log intensity, higher = more binding, comparable within an allelic series) with NKX2-4 [1]; 9.76 upbm affinity estimate (log intensity, higher = more binding, comparable within an allelic series) in the assay with NKX2-4 [2]; 10.1 upbm affinity estimate (log intensity, higher = more binding, comparable within an allelic series) with HOXC10 [17]; 9.79 upbm affinity estimate (log intensity, higher = more binding, comparable within an allelic series) with NKX2-4 [3]; 10.1 upbm affinity estimate (log intensity, higher = more binding, comparable within an allelic series) with HOXC10 [18]; 9.76 upbm affinity estimate (log intensity, higher = more binding, comparable within an allelic series) with NKX2-4 [4].

As to CTTCTCAA, the binding signal is 11.7 upbm affinity estimate (log intensity, higher = more binding, comparable within an allelic series) in the assay with NKX2-4 [1]; 11.9 upbm affinity estimate (log intensity, higher = more binding, comparable within an allelic series) in the assay with NKX2-4 [2]; 11.5 upbm affinity estimate (log intensity, higher = more binding, comparable within an allelic series) in the assay with NKX2-4 [3]; 11.9 upbm affinity estimate (log intensity, higher = more binding, comparable within an allelic series) with NKX2-4 [4].

Take CCGACGTC: the binding signal in the assay with NKX2-4 [1] is 9.19 upbm affinity estimate (log intensity, higher = more binding, comparable within an allelic series); with NKX2-4 [2], 9.13 upbm affinity estimate (log intensity, higher = more binding, comparable within an allelic series); with NKX2-4 [3], 9.23 upbm affinity estimate (log intensity, higher = more binding, comparable within an allelic series); in the assay with NKX2-4 [4], 9.18 upbm affinity estimate (log intensity, higher = more binding, comparable within an allelic series).

As for ACGGCCCG, the binding signal in the assay with NKX2-4 [1] was 9.61 upbm affinity estimate (log intensity, higher = more binding, comparable within an allelic series); with NKX2-4 [2], 9.59 upbm affinity estimate (log intensity, higher = more binding, comparable within an allelic series); with NKX2-4 [3] it was 9.62 upbm affinity estimate (log intensity, higher = more binding, comparable within an allelic series); with NKX2-4 [4], 9.64 upbm affinity estimate (log intensity, higher = more binding, comparable within an allelic series).

With GCACGGGC, the binding signal in the assay with NKX2-4 [1] is 9.59 upbm affinity estimate (log intensity, higher = more binding, comparable within an allelic series); with NKX2-4 [2] it was 9.54 upbm affinity estimate (log intensity, higher = more binding, comparable within an allelic series); with NKX2-4 [3] it was 9.58 upbm affinity estimate (log intensity, higher = more binding, comparable within an allelic series); in the assay with NKX2-4 [4], 9.56 upbm affinity estimate (log intensity, higher = more binding, comparable within an allelic series).

Regarding ATCGGAGC, the binding signal with NKX2-4 [1] is 9.93 upbm affinity estimate (log intensity, higher = more binding, comparable within an allelic series); in the assay with NKX2-4 [2], 9.93 upbm affinity estimate (log intensity, higher = more binding, comparable within an allelic series); with NKX2-4 [3], 9.9 upbm affinity estimate (log intensity, higher = more binding, comparable within an allelic series); in the assay with NKX2-4 [4] it was 10 upbm affinity estimate (log intensity, higher = more binding, comparable within an allelic series).
